Screening data deposited in PubChem BioAssay by National Center for Advancing Translational Sciences (NCATS).
Shown are actives, neighbours in structure and some others; about 7.3% of the full set was active somewhere.
SMN2 splice enh = qHTS Assay for Enhancers of SMN2 Splice Variant Expression; HEK293 SMN2-luciferase splicing reporter, luminescence, 30-36 h; Potency, µM (highest dose often 46.1 µM), for the others: top-dose activity change, positive = activation, actives largely listed as activators; 210,000 tested, 2.8% active; AID 1458, 2008; also: % of control where 0% means no effect; nearly all actives have a fitted effect of over 55% in size
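HEK293 cells carry an SMN2 […]–luciferase reporter in which exon 7 inclusion puts luciferase in frame. Cells were plated 10-12 h before compound addition, then incubated 30-36 h at 37C. ONE-Glo luminescence was read; sodium butyrate at 4.5 mM final served as control.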
Rab9 promoter act = qHTS Assay for Rab9 Promoter Activators | Potency, µM (series often up to 9.22 µM), for inactives: at the highest dose activation, negative = inhibition, actives largely listed as activators | Huh7 Rab9 promoter-luciferase reporter, luminescence, 24 h | 320,000 tested, 2.8% active; also: % of control where 0% means no effect; nearly all actives have a fitted effect of over 60% in size
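Luminescence from Amplite-detected luciferase (10 minutes, ambient) reports Rab9 promoter activation. Before that, stable Rab9-luciferase Huh7 cells (1500/well, reduced-serum OP-MEM I plus 10% FBS) were exposed to compound for 24 hours at 37C.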
NPC1 promoter act = qHTS Assay for NPC1 Promoter Activators; Huh7 NPC1 promoter luciferase reporter, 24 h; Potency, µM (top dose mostly 9.22 µM), for inactives: at the top dose activation, most hits filed as activators; 320,000 tested, 2.4% active; AID 485313, 2010; also: % of control where 0% means no effect; nearly all actives have a fitted effect of over 60% in size
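In 1536-well qHTS, Huh7 cells harboring an NPC1 promoter–luciferase construct received compound for 24 h; activation was quantified by luminescence following luciferase reagent addition.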
ELG1 genotox = qHTS screen for small molecules that induce genotoxicity in human embryonic kidney (HEK293T) cells expressing luciferase-tagged ELG1 | HEK293T ELG1-luciferase reporter, luminescence, 16 h | Potency, µM (series often up to 46 µM), without a hit: at the top dose activity change, positive = activation, usual class: activators | 330,000 tested, 1.3% active | AID 504466, 2011; also: % of control where 0% means no effect; nearly all actives have a fitted effect of over 60% in size
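HEK293T cells expressing luciferase-tagged ELG1 were treated with compound or DMSO for 16 hr at 37°C. Luciferase activity was then read after 30 min with ONE-Glo at room temperature; rising signal flags genetic stress.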
KinaseGlo FLuc = Counterscreen for Luciferase (Kinase-Glo TM) Inhibition | Potency, µM (top dose mostly 38.3 µM), inactives show at the top dose activity change, negative = inhibition, usual class: inhibitors | 200,000 tested, 0.28% active | AID 1379, 2008 | Kinase-Glo luciferase, ATP luminescence, 8 min; also: % is scaled to controls: 0 for no effect and ±100 for the full control effect; nearly all actives have a fitted effect of over 60% in size
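Recombinant Kinase-Glo luciferase, 10 uM ATP (linear range), luciferin; imidazole pH 7.2 / KCl / MgCl2 / Tween / BSA buffer; 8 min RT; luminescence.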
FLuc counter = qHTS profiling assay for firefly luciferase inhibitor/activator using purifed enzyme and Km concentrations of substrates (counterscreen for miR-21 project); Potency, µM (series often up to 57.5 µM), without a hit: at the top dose activity change, negative = inhibition, actives largely listed as inhibitors; Luciferin 4-monooxygenase (Photinus pyralis), P08659; 360,000 tested, 6.9% active; AID 588342, 2011; purified FLuc, Km substrates, luminescence inhibition;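 also: plate controls were vehicle for no effect and reference inhibitor for full effect; nearly all actives have a fitted effect of over 55% in size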
Target sequence (P08659 whole entry, looked up): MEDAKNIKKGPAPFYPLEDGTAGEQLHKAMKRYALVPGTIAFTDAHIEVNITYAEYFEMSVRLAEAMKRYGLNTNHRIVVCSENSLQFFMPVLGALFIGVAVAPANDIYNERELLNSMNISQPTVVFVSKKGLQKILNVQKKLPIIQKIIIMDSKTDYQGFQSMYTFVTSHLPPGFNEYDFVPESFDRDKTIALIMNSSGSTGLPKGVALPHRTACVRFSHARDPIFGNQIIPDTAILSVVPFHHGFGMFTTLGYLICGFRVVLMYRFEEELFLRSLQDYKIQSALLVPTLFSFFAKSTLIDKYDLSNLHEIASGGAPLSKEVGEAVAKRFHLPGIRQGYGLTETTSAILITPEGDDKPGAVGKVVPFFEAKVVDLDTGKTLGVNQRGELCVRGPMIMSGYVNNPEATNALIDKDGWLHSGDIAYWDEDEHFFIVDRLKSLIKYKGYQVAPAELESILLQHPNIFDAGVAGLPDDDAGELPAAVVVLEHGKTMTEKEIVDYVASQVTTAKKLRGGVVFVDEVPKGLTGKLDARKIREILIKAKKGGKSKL
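Purified P. pyralis luciferase, 10 nM final, with Km-level 10 uM D-luciferin and 10 uM ATP in 50 mM Tris acetate pH 7.5, 10 mM Mg acetate, 0.01% Tween-20, 0.05% BSA; 6-point qHTS titration about 60 µM downward; luminescence read.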
An asterisk follows results filed as active; ? = inconclusive; . = not tested or not shown; ! = a repeat was not active; [ ] = dose if it differs, or a comment. Calls follow the shape of the dose curve; as a rule, active = well fitted curve in the direction sought with a large enough effect; inconclusive = small, poorly fitted or top-dose-only effect, or another doubt; inactive = no such curve, though single readings can be large; an effect the other way counts as inactive or inconclusive. Potency is read from the fitted curve at half-maximal effect.

SMILES	SMN2 splice enh	Rab9 promoter act	NPC1 promoter act	ELG1 genotox	KinaseGlo FLuc	FLuc counter
COc1ccccc1NC(=O)c1nn(C)c2c1CS(=O)(=O)c1ccccc1-2	.	.	.	.	.	-13.4%
O=C(c1ccc2oc(CCCc3ccccc3)nc2c1)N1CCCCC1CO (stereo unspecified)	.	6.31µM*	4.47µM*	?	.	23.9µM*
CN1CCN(c2ccc(NC(=O)N3CCc4ccccc43)cc2)CC1	.	0.112µM*	0.316µM*	0.461µM*	.	0.757µM*
Cc1nnc(NC(=O)c2ccc3ccccc3n2)s1	.	3.55µM*	?	?	.	23.9µM*
COc1ccc2c(c1)c(/C=N/Nc1nc3ccccc3[nH]1)c(C)n2C	.	0.5%	5.7%	4.4%	.	9.53µM*
Cn1c(N)c(C(=O)COC(=O)c2cc(-c3ccccc3)nc3ccccc23)c(=O)n(C)c1=O	-3.7%	.	.	.	-0.8%	.
CC(C)(C)c1ccc(OCCC(=O)NNC(=O)c2ccccc2)cc1	.	-1.3%	0.6%	0.3%	.	12.7%
O=C(NCCc1ccccc1)C(=O)NCC(c1cccs1)S(=O)(=O)c1cccs1 (stereo unspecified)	.	.	.	.	.	-9.5%
Cc1cccc(N(C)S(=O)(=O)c2nnc(NC(=O)C3CCCCC3)s2)c1	.	-1.3%	0.4%	.	.	-1.2%
O=C(CCc1nc2cccnc2n1Cc1ccccc1)NCc1cccc(Cl)c1	3.5%	.	.	.	.	-10.9%
COc1cc(/C=N/NC(=O)c2ccc3c(c2)OCCO3)cc(Br)c1O	.	15.5%	1.9%	13.6%	.	10.7µM*
Cc1ccc(-c2cc(C(=O)N3CCN(C(=O)c4ccco4)CC3)no2)cc1	-14.5%	-3.8%	14.9%	9.9%	-4.1%	?
COc1ccc(-c2cc(C(=O)N3CCN(c4ccccc4O)CC3)c3ccccc3n2)cc1	.	2µM*	3.16µM*	-0.1%	.	0.675µM*
Cc1ccc(N2C(=O)Nc3cc(Cl)c(Cl)cc3N2O)cc1Cl	-18.9%	0.1%	-1.3%	0.9%	0.4%	16.9µM*
COc1cc(/C=N\Nc2nc3ccccc3[nH]2)cc(OC)c1OC	-23.5%	-6.2%	-2.5%	-2.2%	-20.3%	10.7µM*
CC1(C)[C@@H]2CC[C@]1(CC(=O)O)[C@H](Cl)C2	13.1%[9.22 µM]	.	.	.	-0.6%[7.66 µM]	.
Cc1ccc2c(c1)-c1nc(-c3ccc4c(c3)NC(=O)CO4)cc(-c3ccc(F)cc3)c1CO2	2.0%	.	.	.	.	-0.3%
CCOc1ccc(C(=O)Nc2ccc(C(=O)OCc3cc(=O)n4nc(CC)sc4n3)cc2)cc1	.	.	.	.	.	-7.6%
CC(=O)N1CCc2c(sc3c2c(=O)n(CCc2ccccc2)c(=O)n3Cc2cccc(C)c2)C1	-1.5%	.	.	.	.	5.6%
CCN(CC)c1ccc(C=C2C(=O)OC(c3ccccc3)OC2=O)cc1 (stereo unspecified)	-3.0%	-1.0%	-2.1%	-8.7%	-1.1%	12µM*
CC(=C/c1ccccc1)/C=N/NC(=O)c1cccs1	.	1µM*	1.41µM*	1.83µM*	.	0.953µM*
CC(C)(C)c1cc(NC(=O)c2ccc(OC3CCCC3)cc2)no1	-18.0%	18.7%	23.4%	-0.1%	0.9%	?
O=C(CSc1cn(CC(=O)N2CCCCC2)c2ccccc12)NCc1ccccc1	.	.	.	.	.	-7.5%
O=C1CCCc2nc3c(cc21)C(O)Oc1c-3ccc2ccccc12 (stereo unspecified)	24.6%	1.12µM*	3.16µM*	?	-0.6%	-10.8%
CCOc1ccc2nc(NC(=O)CSc3ccccc3)sc2c1	?	11.5%	21.9%	13.3%	-3.9%	21.3µM*
SMILES	SMN2 splice enh	Rab9 promoter act	NPC1 promoter act	ELG1 genotox	KinaseGlo FLuc	FLuc counter
CC(=O)c1ccc(NC(=O)Nc2ccc3c(c2)nc(C)n3C)cc1	?	3.16µM*	?	?	-7.2%	19µM*
COc1ccc(-c2cc(C(F)(F)F)nc(SCCC(=O)Nc3cccc(O)c3)n2)cc1	-17.3%	.	.	.	.	-2.7%
COc1ccc(OCC(=O)N/N=C(\C)c2cc3ccccc3o2)cc1	26.8%	14.9%	17.4%	16.0%	-8.8%	1.51µM*
COc1ccc(C2C(=O)N(C3CCC(C)CC3)CC(=O)N2C2CCCCC2)cc1OC (stereo unspecified)	.	.	.	.	.	4.2%
O=C(O)c1nn(-c2ccccc2)nc1-c1nn(-c2ccccc2)nc1C(=O)O	0.4%	0.3%	-2.1%	-1.1%	-5.3%	21.3µM*
CN(C)CCN(C)C(=O)c1ccc(-n2c(=O)c(=O)[nH]c3ccccc32)cc1	.	.	.	.	-1.7%	.
CC(C)c1ccc(NC(=O)c2cccc(NC3=NC4CS(=O)(=O)CC4S3)c2)cc1 (stereo unspecified)	.	2.8%	20.2%	10.7%	.	6.01µM*
COc1cc(-c2cc(=O)c3c(O)cc(O)cc3o2)ccc1O	.	21.6%	28.7%	?	.	15.1µM*
c1ccc(-c2ccc(-n3ccnc3)cc2)cc1	.	12.4%	25.2%	?	.	23.9µM*
COc1ccc(-c2nnc(SCC(=O)Nc3cccc(Cl)c3)o2)cc1	12.6µM*	2µM*	?	?	2.0%	0.7%
Cc1nc(N2CCCC2)ncc1C(=O)N1CCN(c2ccc(Cl)cc2)CC1	.	.	.	.	.	5.6%
CC(C)CN(CCCNC(=O)Cn1ncc2c3ccccc3n(C)c2c1=O)CC(C)C	1.1%	.	.	.	.	-0.1%
COc1ccccc1COC(=O)N/C=C/c1ccco1	?	?	?	9.9%	2.4%	15.1µM*
c1ccc(CSc2ncnc3c2cnn3-c2ccccc2)cc1	22.4µM*	?	?	?	0.7%	12µM*
Cn1ncc(Br)c1C(=O)N/N=C/c1ccc(OS(=O)(=O)c2ccccc2)cc1	1.7%	-0.5%	2.9%	6.2%	-1.4%	1.4%
CCOc1ccc(-c2cc(C(=O)Nc3ccc4c(c3)OCCO4)c3ccccc3n2)cc1	?	?	25.1%	1.8%	?	2.39µM*
CC(=O)c1cc2c(=O)c3cc(C)ccc3oc2nc1C	12.6µM*	3.55µM*	?	10.3µM*	?	8.49µM*
COc1ccc(NC(=O)c2c(NCc3cccc(F)c3)sc3c2CCCC3)c(OC)c1	.	.	.	.	.	-10.7%
Cc1cccc(C)c1NC(=O)CCC(=O)N1Cc2ccccc2Oc2ncccc21	.	.	.	.	.	-7.6%
CC(Sc1ncc(S(=O)(=O)c2ccc(C(C)C)cc2)c(N)n1)C(=O)Nc1ccccc1 (stereo unspecified)	.	.	.	.	.	-0.4%
CC(C)CCn1c(SCc2cccc(F)c2)nc2ccsc2c1=O	.	.	.	.	.	1.3%
CN(C)c1ccc(NC(=O)Nc2ccc3snnc3c2)cc1	-0.7%	?	?	12.4%	10.3%	7.57µM*
